Most compounds without a hit are left out; they make up all but 21% or so of the library.
SARS PLP yeast: qHTS of Yeast-based Assay for SARS-CoV PLP. 330,000 tested, 0.19% active. S. cerevisiae expressing SARS-CoV PLpro, growth rescue. AID 485353, 2010. Potency, µM (highest dose often 32.9 µM), inactives show at the highest dose activity, positive = growth rescue, usual class: activators; calls by dose curve; note: potency is the fitted concentration of half-maximal effect; 0% is about no effect; nearly all actives have a fitted effect of over 55% in size
Pf growth 48h: Primary qHTS for delayed death inhibitors of the malarial parasite plastid, 48 hour incubation; Potency, µM (highest dose often 28.7 µM), inactives show at the top dose activity change, negative = inhibition, most hits filed as inhibitors; AID 504832, 2011; 310,000 tested, 5.9% active; P. falciparum luciferase growth in erythrocytes, 48 h; note: potency is the fitted concentration of half-maximal effect; % is set by controls: 0 for no effect and ±100 for the full control effect
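Luciferase-expressing parasites in RBCs, 2% Hct / 0.1% parasitemia final; RPMI 1640 + 0.5% Albumax; 37 C, 5% CO2, one generation; luminescence read-out, lower signal = inhibition.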
Cycloheximide cs: Cycloheximide Counterscreen for Small Molecule Inhibitors of Shiga Toxin. cell reporter, cycloheximide protein synthesis inhibition counterscreen. AID 2314, 2010. 300,000 tested, 12% active. max response, %; in the data active = max response mostly above about 13%, no sharp cut-off; inactive = mostly below about 14%; note: read at 38.3 µM for the half of the compounds with a filed dose; 0% is about no effect
NS1 function inh: qHTS Assay for Inhibitors of Influenza NS1 Protein Function; Potency, µM (doses to about 46.1 µM), for inactives: top-dose activity, positive = more growth; 270,000 tested, 0.4% active; calls by dose curve; note: potency is the fitted concentration of half-maximal effect; actives are rising curves; nearly all actives have a fitted effect of over 50% in size
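A cell-based growth assay was used: compounds that relieve NS1-induced slow growth of budding yeast raise OD600. Assay medium was yeast nitrogen base with ammonium sulphate and -URA supplement, pH 6.0, with 2% galactose.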
Pf growth 96h: Primary qHTS for delayed death inhibitors of the malarial parasite plastid, 96 hour incubation; P. falciparum luciferase reporter growth, 96 h; Potency, µM (series often up to 28.7 µM), for inactives: top-dose activity change, negative = inhibition, most hits filed as inhibitors; 320,000 tested, 6.9% active; note: potency is the fitted concentration of half-maximal effect; % is set by controls: 0 for no effect and ±100 for the full control effect
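Compounds incubated with erythrocytes infected by luciferase-expressing P. falciparum (2% hematocrit, 0.05% parasitemia final) for 96 hours, 37 C in 5% CO2. Growth inhibition scored as decreased luciferase luminescence.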
Shiga inhibitor: A qHTS for Small Molecule Inhibitors of Shiga Toxin; Vero cells, Shiga toxin protein synthesis inhibition reporter; inhibition, % at 38.7 µM; 290,000 tested, 9.2% active; AID 2315, 2010; in the data active = inhibition mostly above about 28%, no sharp cut-off; inactive = mostly below about 43%; note: 0% is about no effect
An asterisk follows results filed as active; i = inactive; ? = inconclusive; . = no result shown; [ ] = another dose, or the depositor's remark. Unless noted, calls come from the whole dose curve; as a rule, active = well fitted inhibition curve with a large enough effect; inconclusive = small, poorly fitted or top-dose-only effect, or another doubt; inactive = no such curve, though single readings can be large or run the other way.

SMILES	SARS PLP yeast	Pf growth 48h	Cycloheximide cs	NS1 function inh	Pf growth 96h	Shiga inhibitor
O=C(Nc1ccc2c(c1)OCO2)c1ccc(Br)c(S(=O)(=O)N2CCCC2)c1	-1.9%	2.62µM*	28.4*	-111.3%	33.9%	60.7*
CCOC(=O)c1nc(NCc2ccccc2F)c2ccccc2n1	-0.3%	?	2.1	-6.9%	?	-2.6
c1csc(-c2nc3c4ccccc4c4ccccc4c3[nH]2)c1	-69.6%	?	8.2	5.8%	?	-36.9
c1ccc(-c2noc(CSc3nc4ccccc4o3)n2)cc1	-7.2%	9.6%	17.1	-11.6%	73.7%	56.3
Cc1cc(NC(=O)CSc2nnc(C)n2-c2ccccc2C)no1	-0.9%	10.5%	-1.2	.	?	14.1
CCOC(=O)c1oc2ccc(S(=O)(=O)N3CCOCC3)cc2c1C	1.0%	-2.7%	7.8	-16.6%	1.85µM*	-24.6
COCCCNC(=O)C1CCC(CNS(=O)(=O)c2ccc3c(c2)CC(C)N3C(=O)C2CC2)CC1 (stereo not drawn)	0.5%	-4.2%	-2.1	-17.5%	13.1µM*	-5.5
COc1ccccc1C(=O)NC(=O)COC(=O)c1ccc(Cl)nc1	2.8%	-0.2%	.	.	20.0%	.
O=C(O)c1ccc(Br)c(S(=O)(=O)N2CCCC2)c1	?	-38.8%	4.7	18.3%	13.1µM*	-11.0
CCOC(=O)Cc1csc(NC(=O)c2ccc(C)o2)n1	0.7%	46.2%	22.0*	0.2%	-22.5%	51.8*
COc1ccc(NS(=O)(=O)c2cc(NC(=O)c3sccc3C)ccc2N2CCOCC2)cc1	0.6%	10.4µM*	10.1	2.2%	?	-6.4
CC(C)C(=O)Nc1cccc(NC(=S)NC(=O)c2ccc([N+](=O)[O-])cc2)c1	7.8%	1.6%	14.8	1.9%	39.4%	53.7
CC(/C=C/C=C/c1ccccc1)=N\NC(=O)c1cccnc1	-3.1%	-23.0%	-1.7	.	?	23.0
CS(=O)(=O)N(CC(=O)N1CCc2ccccc2C1)c1ccc(Cl)cc1F	3.1%	0.0%[0.00184 µM]	0.1	-7.6%	-3.2%	-5.7
COc1ccc(N(C)S(=O)(=O)c2cccc(C(=O)Nc3ccc(N4CCOCC4)cc3)c2)cc1	2.6%	8.28µM*	.	.	?	.
O=c1[nH]c(C(Cl)(Cl)Cl)nc2ccc3ccccc3c12	-4.4%	?	-2.4	-49.7%	-27.9%	-9.8
CCN1CCN(c2ccc(S(=O)(=O)N3CCCCC3)cc2NC(=O)c2sccc2C)CC1	3.2%	?	.	.	?	.
CCn1nnc(NC(=O)c2cccc(-c3cc4ccccc4oc3=O)c2)n1	6.9%	44.5%	40.5*	-17.6%	.	73.0*
Cc1cc(Nc2cccc(F)c2)nc(NCc2ccccc2)n1	7.9%	0.37µM*	-2.2	-16.6%	?	-6.3
CCN(C(=O)c1ccnn1C)c1ccccc1	-15.2%	6.4%	-2.4	-3.4%	-5.0%	-3.4
COc1ccc(NC2CCCN(C(=O)CCN3Cc4ccccc4C3=O)C2)cc1 (stereo not drawn)	-3.1%	10.0%	13.9	1.0%	8.28µM*	9.4
O=c1c2c3nc4ccccc4nc3n(-c3ccc4c(c3)OCCO4)c2ncn1C1CCCC1	-1.0%	8.28µM*	-2.1	-13.5%	.	28.6
CCC(C)NC(=O)c1cccc(C)c1 (stereo not drawn)	0.8%	4.7%	-3.6	2.1%	17.1%	1.9
CC1CCN(CCCNC(=O)c2cc3c(=O)n(C)c4ccccc4c3n2C)CC1	-0.4%	.	-5.7	-0.5%	7.38µM*	-9.1
CNc1nc(-c2ccccc2)[n+](-c2ccc(C)cc2)s1	?	28.1%	29.8*	-9.4%	73.3%	134.7*
SMILES	SARS PLP yeast	Pf growth 48h	Cycloheximide cs	NS1 function inh	Pf growth 96h	Shiga inhibitor
CCCCOC(=O)C(C)Sc1n[nH]c(=O)[nH]c1=O (stereo not drawn)	-4.0%	-17.4%	-10.1	.	?	-28.4
CC(C)(C)NC(=O)C(c1ccc(O)cc1)N(C(=O)Cn1nnc(-c2ccc(F)cc2)n1)c1ccccc1F (stereo not drawn)	0.5%	11.7µM*	-5.5	6.5%	?	-16.7
O=c1[nH]c(-c2ccccc2)c(-c2ccccc2)nc1[N+](=O)[O-]	0.8%	9.3%	6.4	8.5%	-0.2%	12.9
O=C(c1cccnc1)C1CCCN(Cc2nc(Cc3ccccc3)no2)C1 (stereo not drawn)	-1.6%	?	-1.1	0.5%	0.0%	22.2
Cc1ccc(C)c(S(=O)(=O)N2CCCC2CNC(=O)C(=O)NCc2ccccn2)c1 (stereo not drawn)	4.6%	1.2%	.	.	-3.5%	.
Cc1cc(C)n(C(=O)CCCCCCCCC(=O)n2nc(C)cc2C)n1	6.8%	16.0%	3.7	6.9%	?	-17.1
FC(F)Sc1nc(-c2ccccc2)c(-c2ccccc2)n1C(F)F	-4.7%	-3.3%	3.0	-7.2%	3.29µM*	6.7
C#CCN(CC=C)C(=O)c1ccc(OC2CCN(S(=O)(=O)N(C)C)CC2)cc1	-1.0%	1.9%	36.7*	4.1%	?	62.3*
CC1=NNC(=O)/C1=C\c1cn(-c2ccccc2)nc1-c1ccc(F)cc1	-5.1%	5.22µM*	1.1	-2.1%	53.5%	21.6
Cc1ccccc1OCCC(=O)OCC(=O)Nc1cc(S(=O)(=O)N2CCOCC2)ccc1Cl	-0.8%	-4.4%	10.6	.	8.4%	5.9
COc1cccc(CC(=O)Nc2cc(C(F)(F)F)ccc2N2CCCC2)c1	1.9%	?	-1.9	9.8%	13.1µM*	2.0
CCN1CCN(c2cc(C)c3cc(NC(=O)c4ccc(Br)o4)ccc3n2)CC1	-3.3%	2.33µM*	15.4*	-2.3%	25.0%	101.8
C=CCN(C(=O)CCC(=O)Nc1cc(C)on1)C(C(=O)NC(C)(C)CC)c1cccc(OC)c1OC (stereo not drawn)	-2.1%	-26.9%	-6.8	1.3%	157.4%	-4.8
O=c1c2ccccc2ncn1CCOc1ccccc1[N+](=O)[O-]	-0.1%	3.0%	25.8*	2.2%	22.3%	37.2
COc1ccc(-n2c3c(cc(C(=O)N4CCN(CCO)CC4)c2=O)C(=O)CC(C)(C)C3)cc1	-2.6%	-2.7%	-3.0	1.1%	10.4µM*	-12.8
CC1CN(C(=O)c2cc3c(=O)n4ccccc4nc3n2C)CC(C)O1 (stereo not drawn)	0.1%	-9.1%	8.1	-4.4%	?	-3.2
O=C(NNC(=S)Nc1cccc(Cl)c1)c1ccccc1	?	11.5%	26.6*	-25.6%	?	41.6*
O=C(CCc1nnc(CCC2CCCCC2)o1)NCCc1cccnc1	0.1%	20.3%	-6.9	-1.9%	-17.2%	2.1
COc1ccc(C)c2sc(=NC(=O)c3cccc(N4C(=O)CCC4=O)c3)n(C)c12	-0.5%	45.4%	20.2*	2.9%	12.6%	27.2
COc1cc(/C=N/n2cnn(Cc3ccccc3Cl)c2=S)cc(OC)c1OC	-2.8%	?	5.3	.	-7.8%	-4.1
CN1CCN(S(=O)(=O)c2cccc(C(=O)N3CCN(c4ccccc4F)CC3)c2)CC1	3.1%	-25.2%	.	.	-24.1%	.
O=C(NCc1cccs1)c1cc(-c2ccccc2)on1	-1.4%	95.4%	29.9*	2.7%	7.1%	118.1*

Screens from PubChem BioAssay.
